Assay results reported in PubChem BioAssay (EPA / NIEHS).
The source made the active and inactive calls. Rule for the calls: active = hit-call score of the fitted dose curve at least 0.9, where 1 is the maximum; inactive = score below 0.9.

Key:
[1] = read-out: TIMP metallopeptidase inhibitor 1 (TIMP1), TIMP1 (gene 7076); assay: BSK_hDFCGF_TIMP1: BioMAP Diversity Plus: hDFCGF Assay for TIMP metallopeptidase inhibitor 1 (TIMP1) Biomarker Activity (AID 2283062); details: primary human foreskin fibroblasts; actives raise or lower the signal
Method in brief: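 Primary human foreskin fibroblasts in the hDFCGF system were dosed with compound for 24 h, then TIMP-1 was measured by ELISA. Activity was fitted bidirectionally relative to DMSO control; parallel SRB staining assessed cytotoxicity.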

[2] = read-out: Monokine induced gamma interferon (MIG), CXCL9 (gene 4283); assay: BSK_hDFCGF_MIG: BioMAP Diversity Plus: hDFCGF Assay for Monokine induced gamma interferon (MIG) Biomarker Activity (AID 2283063); details: primary human foreskin fibroblasts; actives raise or lower the signal
Method in brief: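 ELISA read-out of MIG from primary human dermal fibroblasts 24 h post-dosing. Gain or loss of signal fitted bidirectionally, DMSO as baseline.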

[3] = read-out: Matrix Metallopeptidase 1 (MMP1), MMP1 (gene 4312); assay: BSK_hDFCGF_MMP1: BioMAP Diversity Plus: hDFCGF Assay for Matrix Metallopeptidase 1 (MMP1) Biomarker Activity (AID 2283064); details: primary human foreskin fibroblasts; actives raise or lower the signal
Method in brief: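 Primary human foreskin fibroblasts in the hDFCGF system were dosed with test chemical, and MMP1 was measured by ELISA 24 h later. Values come from bidirectional curve fitting against the DMSO baseline.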

[4] = read-out: Vascular cell adhesion molecule 1 (VCAM1), VCAM1 (gene 7412); assay: BSK_hDFCGF_VCAM1: BioMAP Diversity Plus: hDFCGF Assay for Vascular cell adhesion molecule 1 (VCAM1) Biomarker Activity (AID 2283065); details: primary human foreskin fibroblasts; actives raise or lower the signal
Method in brief: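 Primary human foreskin fibroblasts (hDFCGF system) were dosed with chemical and VCAM-1 was measured by ELISA 24 h later. Bidirectional curve fitting used DMSO as negative control and activity baseline.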

[5] = read-out: Plasminogen activator inhibitor-1 (PAI1), SERPINE1 (gene 5054); assay: BSK_hDFCGF_PAI1: BioMAP Diversity Plus: hDFCGF Assay for Plasminogen activator inhibitor-1 (PAI1) Biomarker Activity (AID 2283066); details: primary human foreskin fibroblasts; actives raise or lower the signal
Method in brief: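 Primary dermal fibroblasts (human foreskin), hDFCGF system; compound 24 h; PAI-1 by ELISA; bidirectional fit vs DMSO control.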

[6] = read-out: Intercellular Adhesion Molecule 1 (ICAM1), ICAM1 (gene 3383); assay: BSK_KF3CT_ICAM1: BioMAP Diversity Plus: KF3CT Assay for Intercellular Adhesion Molecule 1 (ICAM1) Biomarker Activity (AID 2283067); details: primary human keratinocytes with fibroblasts; actives raise or lower the signal
Method in brief: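 Human keratinocyte plus foreskin fibroblast primary co-culture was exposed to chemical for 24 h. ICAM-1 was then quantified by ELISA, and the data were fit bidirectionally against DMSO as the negative control and baseline.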

[7] = read-out: Interferon-gamma inducible Protein 10 (IP10), CXCL10 (gene 3627); assay: BSK_KF3CT_IP10: BioMAP Diversity Plus: KF3CT Assay for Interferon-gamma inducible Protein 10 (IP10) Biomarker Activity (AID 2283068); details: primary human keratinocytes with fibroblasts; actives raise or lower the signal
Method in brief: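 KF3CT co-culture (keratinocytes + foreskin fibroblasts), 24 h compound, IP-10 by ELISA; bidirectional fit vs DMSO baseline.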

[8] = BSK_KF3CT_SRB: Viability Assessment in the BioMAP Diversity Plus: KF3CT Assay (AID 2283069); details: primary human keratinocytes with fibroblasts;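 note: total protein by sulforhodamine B staining as a cytotoxicity measure; read 24 h after compound addition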
Method in brief: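 Human primary keratinocyte plus foreskin fibroblast co-culture exposed to chemicals for 24 h. Total protein measured by 0.1% sulforhodamine B staining after 10% TCA fixation, read at 560 nm; bidirectional fitting versus DMSO baseline.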

[9] = read-out: Interleukin-1 alpha (IL1a), IL1A (gene 3552); assay: BSK_KF3CT_IL1a: BioMAP Diversity Plus: KF3CT Assay for Interleukin-1 alpha (IL1a) Biomarker Activity (AID 2283070); details: primary human keratinocytes with fibroblasts; actives raise or lower the signal
Method in brief: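 Human keratinocyte plus foreskin fibroblast primary co-culture, sampled 24 h after chemical dosing. IL-1a measured by ELISA; responses fitted bidirectionally against DMSO baseline (negative control), so gain or loss of signal both count.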

[10] = read-out: TIMP metallopeptidase inhibitor 2 (TIMP2), TIMP2 (gene 7077); assay: BSK_KF3CT_TIMP2: BioMAP Diversity Plus: KF3CT Assay for TIMP metallopeptidase inhibitor 2 (TIMP2) Biomarker Activity (AID 2283071); details: primary human keratinocytes with fibroblasts; actives raise or lower the signal
Method in brief: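 Cells: human keratinocytes co-cultured with foreskin fibroblasts. Treat with chemical, 24 h. Measure TIMP-2 by ELISA; fit curves bidirectionally vs DMSO baseline.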

[11] = read-out: Transforming growth factor beta 1 (TGFb1), TGFB1 (gene 7040); assay: BSK_KF3CT_TGFb1: BioMAP Diversity Plus: KF3CT Assay for Transforming growth factor beta 1 (TGFb1) Biomarker Activity (AID 2283072); details: primary human keratinocytes with fibroblasts; actives raise or lower the signal
Method in brief: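 Primary human skin cells (keratinocytes, foreskin fibroblasts) were co-cultured, exposed to test chemical and sampled at 24 h. TGF-b1 levels were measured by ELISA and fitted bidirectionally relative to DMSO.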

[12] = read-out: C-C motif chemokine 2 (Homo sapiens) (UniProt P13500); assay: BSK_KF3CT_MCP1: BioMAP Diversity Plus: KF3CT Assay for Monocyte Chemoattractant Protein 1 (MCP1/CCL2) Biomarker Activity (AID 2283073); details: primary human keratinocytes with fibroblasts; actives raise or lower the signal
Method in brief: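 Human keratinocyte plus foreskin fibroblast primary co-culture exposed to chemical for 24 h. MCP-1 levels measured by ELISA. Bidirectional curve fitting relative to DMSO negative control as baseline.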

[13] = read-out: Matrix Metallopeptidase 9 (MMP9), MMP9 (gene 4318); assay: BSK_KF3CT_MMP9: BioMAP Diversity Plus: KF3CT Assay for Matrix Metallopeptidase 9 (MMP9) Biomarker Activity (AID 2283074); details: primary human keratinocytes with fibroblasts; actives raise or lower the signal
Method in brief: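 Keratinocyte plus foreskin fibroblast human primary skin co-culture was dosed with chemical and MMP-9 was quantified by ELISA 24 h later. Bidirectional curve fitting used DMSO as negative control and activity baseline.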

[14] = read-out: urokinase plasminogen activator (uPA), PLAU (gene 5328); assay: BSK_KF3CT_uPA: BioMAP Diversity Plus: KF3CT Assay for urokinase plasminogen activator (uPA) Biomarker Activity (AID 2283075); details: primary human keratinocytes with fibroblasts; actives raise or lower the signal
Method in brief: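 Human keratinocyte plus foreskin fibroblast primary co-culture exposed to chemical for 24 h. uPA levels were quantified by ELISA, and activity was fitted bidirectionally against a DMSO negative-control baseline.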

CD40, CD40 (gene 958) = assay: BSK_LPS_CD40: BioMAP Diversity Plus: LPS Assay for CD40 Biomarker Activity (AID 2283076); details: primary human HUVEC with PBMC; actives raise or lower the signal
Method in brief: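 Primary human umbilical vein endothelial cells co-cultured with peripheral blood mononuclear cells, LPS-stimulated, were dosed with chemical and read 24 h later. CD40 levels were measured by ELISA and fitted bidirectionally against DMSO as negative control and baseline.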

[15] = read-out: E-selectin (Homo sapiens) (UniProt P16581); assay: BSK_LPS_Eselectin: BioMAP Diversity Plus: LPS Assay for Eselectin Biomarker Activity (AID 2283077); details: primary human HUVEC with PBMC; actives raise or lower the signal
Method in brief: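 Human umbilical vein endothelial cells co-cultured with peripheral blood mononuclear cells under LPS stimulation; E-selectin measured by ELISA 24 h after chemical dosing. Activity fitted bidirectionally against DMSO as negative control and baseline.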

[16] = read-out: Interleukin-8 (IL8), CXCL8 (gene 3576); assay: BSK_LPS_IL8: BioMAP Diversity Plus: LPS Assay for Interleukin-8 (IL8) Biomarker Activity (AID 2283078); details: primary human HUVEC with PBMC; actives raise or lower the signal
Method in brief: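 Human umbilical vein endothelial cells co-cultured with PBMC were stimulated with LPS; IL-8 levels were measured by ELISA 24 h after chemical dosing. Activity was fitted bidirectionally against DMSO as negative control and baseline.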

[17] = read-out: Interleukin-1 alpha (IL1a), IL1A (gene 3552); assay: BSK_LPS_IL1a: BioMAP Diversity Plus: LPS Assay for Interleukin-1 alpha (IL1a) Biomarker Activity (AID 2283080); details: primary human HUVEC with PBMC; actives raise or lower the signal
Method in brief: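 Human umbilical vein endothelial cells co-cultured with peripheral blood mononuclear cells were LPS-stimulated and exposed to test chemicals for 24 h. IL-1 alpha was quantified by ELISA, with bidirectional curve fitting against DMSO as the negative control and baseline.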

[18] = read-out: Monocyte Chemoattractant Protein-1 (MCP1), CCL2 (gene 6347); assay: BSK_LPS_MCP1: BioMAP Diversity Plus: LPS Assay for Monocyte Chemoattractant Protein-1 (MCP1) Biomarker Activity (AID 2283081); details: primary human HUVEC with PBMC; actives raise or lower the signal
Method in brief: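 HUVEC plus PBMC co-culture (human primary cells, LPS system) exposed to test chemical for 24 h; MCP-1 measured by ELISA. Bidirectional curve fitting against DMSO baseline; parallel SRB total-protein staining flags overt cytotoxicity.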

[19] = BSK_LPS_SRB: Viability Assessment in the BioMAP Diversity Plus: LPS Assay (AID 2283079); details: primary human HUVEC with PBMC;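 note: total protein by sulforhodamine B absorbance as a cytotoxicity measure; measured one day after compound addition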
Method in brief: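 Human umbilical vein endothelial cells co-cultured with PBMC (LPS system) were dosed for 24 h. Total protein was stained with 0.1% sulforhodamine B after 10% TCA fixation, read at 560 nm, and fitted bidirectionally against DMSO baseline.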

E-selectin (Homo sapiens), sequence (P16581 whole entry, looked up): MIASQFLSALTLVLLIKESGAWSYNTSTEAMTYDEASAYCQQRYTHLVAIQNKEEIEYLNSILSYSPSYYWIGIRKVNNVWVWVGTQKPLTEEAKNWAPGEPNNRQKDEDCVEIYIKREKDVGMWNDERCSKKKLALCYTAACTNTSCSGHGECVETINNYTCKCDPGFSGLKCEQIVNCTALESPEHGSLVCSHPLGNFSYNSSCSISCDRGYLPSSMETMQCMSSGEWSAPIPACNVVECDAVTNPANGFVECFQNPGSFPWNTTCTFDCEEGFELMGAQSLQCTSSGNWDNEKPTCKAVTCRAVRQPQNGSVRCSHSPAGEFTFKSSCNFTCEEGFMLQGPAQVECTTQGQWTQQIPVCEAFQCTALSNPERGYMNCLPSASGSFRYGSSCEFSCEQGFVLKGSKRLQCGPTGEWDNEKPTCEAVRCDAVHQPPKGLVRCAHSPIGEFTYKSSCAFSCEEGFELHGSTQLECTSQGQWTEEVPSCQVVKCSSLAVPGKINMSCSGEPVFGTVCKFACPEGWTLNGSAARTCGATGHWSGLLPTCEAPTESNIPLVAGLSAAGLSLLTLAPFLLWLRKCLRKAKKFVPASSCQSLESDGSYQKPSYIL

For Cc1ccc(Cl)cc1, which outcome [1] is on record?
Its outcome is “inactive”.

And the outcome [2]?
The outcome was “inactive”.

And the outcome [3]?
The outcome was “inactive”.

What about the outcome [4] of the same compound?
The outcome was “inactive”.

And the outcome [5]?
Its outcome is “inactive”.

What about the outcome [6] of the same compound?
The outcome was “inactive”.

What about the outcome [7] of the same compound?
Its outcome is “inactive”.

And the outcome [8]?
Its outcome is “inactive”.

What about the outcome [9] of the same compound?
Its outcome is “inactive”.

And the outcome [10]?
Its outcome is “inactive”.

What about the outcome [11] of the same compound?
Its outcome is “inactive”.

And the outcome [12]?
Its outcome is “inactive”.

And the outcome [13]?
The outcome was “inactive”.

And the outcome [14]?
Its outcome is “inactive”.

And the outcome (CD40, CD40 (gene 958))?
Its outcome is “inactive”.

What about the outcome [15] of the same compound?
The outcome was “inactive”.

What about the outcome [16] of the same compound?
Its outcome is “inactive”.

What about the outcome [17] of the same compound?
The outcome was “inactive”.

What about the outcome [18] of the same compound?
The outcome was “inactive”.

With CCCCCCCCCCCCCCCCCC(=O)O as the compound, how does the outcome [1] read?
The outcome was “inactive”.

What about the outcome [2] of the same compound?
The outcome was “inactive”.

And the outcome [3]?
The outcome was “inactive”.

What about the outcome [4] of the same compound?
The outcome was “inactive”.

And the outcome [5]?
The outcome was “inactive”.

What about the outcome [6] of the same compound?
The outcome was “inactive”.

And the outcome [7]?
The outcome was “inactive”.

What about the outcome [8] of the same compound?
Its outcome is “inactive”.

And the outcome [9]?
Its outcome is “inactive”.

What about the outcome [10] of the same compound?
Its outcome is “inactive”.

What about the outcome [11] of the same compound?
The outcome was “inactive”.

And the outcome [12]?
The outcome was “inactive”.

And the outcome [13]?
Its outcome is “inactive”.

And the outcome [14]?
Its outcome is “inactive”.

What about the outcome (CD40, CD40 (gene 958)) of the same compound?
Its outcome is “inactive”.

What about the outcome [15] of the same compound?
Its outcome is “inactive”.

What about the outcome [16] of the same compound?
Its outcome is “inactive”.

And the AC50 [17]?
The AC50 was 20 µM (active).

And the outcome [18]?
Its outcome is “inactive”.

For O=C(O)Cc1ccccc1Nc1c(Cl)cccc1Cl, which outcome [1] is on record?
The outcome was “inactive”.

And the outcome [2]?
The outcome was “inactive”.

And the outcome [3]?
The outcome was “inactive”.

And the outcome [4]?
Its outcome is “inactive”.

And the outcome [5]?
Its outcome is “inactive”.

What about the outcome [6] of the same compound?
Its outcome is “inactive”.

What about the outcome [7] of the same compound?
The outcome was “inactive”.

And the outcome [8]?
The outcome was “inactive”.

What about the outcome [9] of the same compound?
The outcome was “inactive”.

And the outcome [10]?
Its outcome is “inactive”.

And the outcome [11]?
The outcome was “inactive”.

What about the AC50 [12] of the same compound?
The AC50 was 8.68 µM (active).

And the outcome [13]?
The outcome was “inactive”.

And the outcome [14]?
Its outcome is “inactive”.

And the outcome (CD40, CD40 (gene 958))?
The outcome was “inactive”.

And the outcome [15]?
Its outcome is “inactive”.

And the outcome [16]?
Its outcome is “inactive”.

And the outcome [19]?
Its outcome is “inactive”.

What about the outcome [17] of the same compound?
The outcome was “inactive”.

And the outcome [18]?
The outcome was “inactive”.
